Some test systems named below: NCI-H23 lung; NCI-H226 lung; NCI-H322M lung; HOP-62 NSCLC; NCI-H460 lung; HOP-92 NSCLC; NCI-H522 lung; A549/ATCC NSCLC; 786-0 renal; COLO 205 colon; DU-145 prostate; K-562 leukemia; MALME-3M melanoma; MDA-MB-231 breast; RXF 393 renal; SF-268 CNS; SF-295 CNS; SF-539 CNS; UACC-257 melanoma; M14 melanoma.
Common to all, as to assay: NCI-60 one-dose screen, 48 h (100 = growth as untreated, 0 = no growth, -100 = all killed)
What all share (conditions): 10 µM unless noted

This is part of a sample that, as a whole, favours compounds with a hit. Of some 83,000 tested, about 20% had one in any assay.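 Cell lines were cultured in 96-well plates, exposed to a single compound concentration, and assessed for percent growth 48 hours later.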 Unmarked numbers belong to inactive results. Activity calls are given as the source filed them. How the source made its calls: active means growth percent below 10; inactive means the rest.

Turning to `O=C(C[C@]1(O)C(=O)Nc2ccc(Br)cc21)c1ccco1`, the growth with NCI-H23 lung was 97%; in the experiment on NCI-H226 lung it was 92.9%; in the experiment with NCI-H322M lung, 93.8%; with HOP-62 NSCLC it was 106%; in the experiment on NCI-H460 lung, 105%; with HOP-92 NSCLC it was 102%. The growth in the experiment on NCI-H522 lung was 88.3%; in the experiment with A549/ATCC NSCLC, 104%; in the experiment with 786-0 renal it was 108%; in the experiment with COLO 205 colon, 106%; with DU-145 prostate, 106%; with K-562 leukemia, 93.8%. Also, the growth with MALME-3M melanoma was 84.1%; in the experiment on MDA-MB-231 breast it was 98.6%; with RXF 393 renal it was 108%; in the experiment on SF-268 CNS, 88.5%; in the experiment on SF-295 CNS, 103%; with SF-539 CNS, 104%. For the same molecule, the growth was 101% with UACC-257 melanoma and 99.1% with M14 melanoma.

With `CCN(CC)C(=O)CC1=C(C)/C(=C/c2[nH]c(-c3ccc[nH]3)cc2OC)N=C1C`, the growth is 34% in the experiment on NCI-H23 lung; 20% in the experiment with NCI-H226 lung; 37.1% in the experiment on NCI-H322M lung; 33.1% in the experiment on HOP-62 NSCLC; 9.17% (active) with NCI-H460 lung; -14.8% (active) in the experiment with HOP-92 NSCLC. In addition, the growth in the experiment with NCI-H522 lung is 10.1%; in the experiment on A549/ATCC NSCLC it was 4.73% (active); with 786-0 renal, -13.3% (active); in the experiment with COLO 205 colon, 15.9%; in the experiment with DU-145 prostate, 34.8%; in the experiment on K-562 leukemia, 6.08% (active). The growth was 1.07% (active) with MALME-3M melanoma; -0.929% (active) with MDA-MB-231 breast; 35.9% with RXF 393 renal; 21.7% with SF-268 CNS; -51.6% (active) with SF-295 CNS; 20.6% in the experiment with SF-539 CNS. For the same molecule, the figures for the growth in the experiment with UACC-257 melanoma and in the experiment with M14 melanoma were 5.68% (active) and -55.8% (active), respectively.

In the case of `CN1CC(c2ccc(Br)cc2)C(C(=O)c2ccc(Br)cc2)C12C(=O)Nc1ccccc12` (stereo not given), the growth with NCI-H23 lung was 67.7%; with NCI-H226 lung, 73.5%; in the experiment on NCI-H322M lung, 89.9%; with HOP-62 NSCLC it was 69%; in the experiment with NCI-H460 lung, 73.3%; in the experiment on HOP-92 NSCLC it was 70.2%. The growth in the experiment with NCI-H522 lung is 58.2%; with A549/ATCC NSCLC, 59.2%; in the experiment on 786-0 renal it was 79.2%; with COLO 205 colon, 76.6%; in the experiment with DU-145 prostate, 83.5%; in the experiment with K-562 leukemia, 44.8%. The growth with MALME-3M melanoma is 81.7%; with MDA-MB-231 breast it was 81.7%; with RXF 393 renal it was 69.7%; in the experiment on SF-268 CNS, 69.5%; in the experiment on SF-295 CNS, 78.5%; in the experiment on SF-539 CNS, 90.5%. The figures for the growth in the experiment with UACC-257 melanoma and in the experiment with M14 melanoma were 85.5% and 76%, respectively.

Regarding `CN(C)c1ccc(/C=N\NC(=O)c2ccc3nc(-c4ccc(Cl)cc4)[nH]c3c2)cc1`, the growth in the experiment on NCI-H23 lung was 61.4%; with NCI-H226 lung it was 93.1%; in the experiment on NCI-H322M lung, 77.6%; in the experiment on HOP-62 NSCLC, 60.5%; in the experiment with NCI-H460 lung, 36.2%; in the experiment on HOP-92 NSCLC it was 84.6%. In addition, the growth with NCI-H522 lung was 96.1%; in the experiment on A549/ATCC NSCLC it was 17.8%; with 786-0 renal, 12.2%; with COLO 205 colon, 41.3%; in the experiment on DU-145 prostate, 85.4%; with K-562 leukemia, 38.8%. The growth is 11.8% in the experiment on MALME-3M melanoma; 63.9% in the experiment on MDA-MB-231 breast; 77.4% in the experiment with RXF 393 renal; 78.2% in the experiment on SF-268 CNS; 31.3% in the experiment with SF-295 CNS; 88% in the experiment with SF-539 CNS. Further, the results for the growth in the experiment with UACC-257 melanoma and in the experiment on M14 melanoma were 100% and 60.3%, respectively.

In the case of `Clc1ccc(-c2cc(-c3ccccc3)nc(N3CCN(CCCNc4ccnc5cc(Cl)ccc45)CC3)n2)cc1`, the growth in the experiment with NCI-H23 lung was 69%; with NCI-H226 lung, 45.9%; in the experiment on NCI-H322M lung, 28.2%; in the experiment with HOP-62 NSCLC, 82.1%; with NCI-H460 lung it was -12.8% (active); with HOP-92 NSCLC, 26.6%. The growth was 9.55% (active) in the experiment on NCI-H522 lung; 43.6% in the experiment with A549/ATCC NSCLC; -73.2% (active) with 786-0 renal; -54.2% (active) in the experiment with COLO 205 colon; 19.2% in the experiment on DU-145 prostate; -14.7% (active) in the experiment on K-562 leukemia. Besides, the growth is -32.8% (active) with MALME-3M melanoma; -51.7% (active) in the experiment on MDA-MB-231 breast; -60.5% (active) in the experiment with RXF 393 renal; 13.5% in the experiment with SF-268 CNS; 39.6% with SF-295 CNS; -65.7% (active) with SF-539 CNS. For the same molecule, the growth in the experiment with UACC-257 melanoma is 39.2%; in the experiment with M14 melanoma, -51.8% (active).

On to `O=S(O)c1cc(Cl)cc(Cl)c1OCc1ccccc1`, for which the growth in the experiment with NCI-H23 lung is 101%; in the experiment with NCI-H226 lung, 94.5%; with NCI-H322M lung, 95.9%; with HOP-62 NSCLC, 101%; in the experiment on NCI-H460 lung, 101%; with HOP-92 NSCLC, 87.6%. The growth is 96.2% in the experiment on NCI-H522 lung; 90.2% with A549/ATCC NSCLC; 102% in the experiment with 786-0 renal; 105% in the experiment with COLO 205 colon; 109% in the experiment on DU-145 prostate; 106% in the experiment with K-562 leukemia. Further, the growth in the experiment on MALME-3M melanoma was 99.8%; in the experiment on MDA-MB-231 breast, 107%; in the experiment with RXF 393 renal it was 97.3%; in the experiment with SF-268 CNS, 101%; in the experiment on SF-295 CNS it was 108%; in the experiment on SF-539 CNS it was 103%. Besides, the results for the growth in the experiment on UACC-257 melanoma and in the experiment with M14 melanoma were 90.8% and 101%, respectively.

`CCCCCCCCn1ccc2cc(NC(=O)CN=[N+]=[N-])ccc21`: the growth in the experiment with NCI-H23 lung is 102%; in the experiment with NCI-H226 lung, 95.4%; in the experiment with NCI-H322M lung, 102%; in the experiment on HOP-62 NSCLC it was 114%; in the experiment on NCI-H460 lung, 107%; in the experiment on HOP-92 NSCLC, 111%. In addition, the growth in the experiment on NCI-H522 lung was 88.3%; in the experiment with A549/ATCC NSCLC it was 100%; in the experiment with 786-0 renal, 94.1%; with COLO 205 colon, 118%; in the experiment with DU-145 prostate, 108%; in the experiment on K-562 leukemia, 93.5%. Also, the growth in the experiment on MALME-3M melanoma is 109%; in the experiment with MDA-MB-231 breast, 101%; in the experiment on RXF 393 renal, 104%; in the experiment with SF-268 CNS, 97.9%; in the experiment on SF-295 CNS, 100%; with SF-539 CNS it was 106%. The growth in the experiment with UACC-257 melanoma was 103%; with M14 melanoma, 109%.
